LANA-H2A inh = blocks KSHV LANA binding to histone H2A/H2B; Q9QR71; cell-free LANA-H2A/H2B peptide, fluorescence polarization; inhibition, % (concentration not given with the values); 0.6% of 320,000 active; AID 2629; in the data active = inhibition mostly above about 10%, no sharp cut-off; inactive = mostly below about 6.7%
RTF Ca sens inh = cardiac RTF calcium desensitization | IANBD-labeled cardiac RTF, Ca2+ fluorescence | 0.12% of 340,000 active | AID 493244 | P19429+P45379 | inhibition, % at 7.15 µM;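 active = inhibition above the mean inhibition of all tested compounds plus 3 SD, cut at about 17% in these data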;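 also: assay run at fixed EC70 calcium of 1.6 mM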
cardiac RTF act = increases calcium sensitivity of human cardiac regulated thin filaments; P19429+P45379; IANBD-labeled TnC RTF fluorescence at EC20 calcium; 0% EC20 calcium, 100% full calcium; activation, % at 7.2 µM; 0.24% of 340,000 active; AID 493008;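 active = activation above the mean over all tested compounds plus 3 SD, cut at about 30% in these data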;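 also: rise in fluorescence read as greater calcium sensitivity of cardiac thin filaments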
Keap1-Nrf2 PPI = inhibitors of human Keap1-Nrf2 protein-protein interaction; 0.15% of 340,000 active; Keap1 Kelch-Nrf2 peptide fluorescence polarization, 1536-well; Q14145; inhibition, % at 9.4 µM; in the data active = inhibition above about 12%; inconclusive = no clear call, values can overlap the other calls; inactive = below about 7.3%;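 also: human Keap1 Kelch domain with fluorescein labeled Nrf2 9mer peptide probe; 0% = neutral control wells and 100% = peptide positive control; higher means more block of Keap1 binding to Nrf2 peptide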
Target sequence (Q14145 whole entry, looked up, the tested form may be a part): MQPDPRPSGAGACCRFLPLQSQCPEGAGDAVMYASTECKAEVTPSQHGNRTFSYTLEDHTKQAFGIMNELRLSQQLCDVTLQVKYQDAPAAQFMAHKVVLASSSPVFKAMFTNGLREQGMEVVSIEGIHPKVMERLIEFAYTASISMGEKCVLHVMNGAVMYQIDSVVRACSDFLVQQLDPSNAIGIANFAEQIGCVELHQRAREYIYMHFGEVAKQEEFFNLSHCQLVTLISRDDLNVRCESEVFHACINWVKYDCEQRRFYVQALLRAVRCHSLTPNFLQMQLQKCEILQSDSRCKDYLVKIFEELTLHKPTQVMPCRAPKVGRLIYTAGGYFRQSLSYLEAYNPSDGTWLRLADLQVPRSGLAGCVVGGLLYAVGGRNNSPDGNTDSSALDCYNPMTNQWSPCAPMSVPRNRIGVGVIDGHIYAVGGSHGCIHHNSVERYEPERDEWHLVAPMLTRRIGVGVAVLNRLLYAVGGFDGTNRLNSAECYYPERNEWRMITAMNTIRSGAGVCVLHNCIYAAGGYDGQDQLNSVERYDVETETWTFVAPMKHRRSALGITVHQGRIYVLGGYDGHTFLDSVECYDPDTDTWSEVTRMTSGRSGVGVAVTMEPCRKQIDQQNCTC
LANA DNA inh = blocks KSHV LANA C-terminal domain binding to DNA | 0.078% of 340,000 active | MBP-C-LANA/FAM-LBS DNA binding, fluorescence polarization | inhibition, % at 9 µM;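 active = highest replicate inhibition at or above 60% at 9 µM, even if other replicates fall short; inactive = all replicates below 60% inhibition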;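 also: 0% = neutral control wells and 100% = 4 µM acridine orange control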
* marks the source's active call; other numbers are inactive results. The list is not random: actives were taken first. Their share in the collection is about 1%.

For CC1CCCN(Cc2c(C(=O)N3CCc4ccccc4C3)nc3ccc(Cl)cn23)C1 (stereo not given) the results were LANA-H2A inh 0, RTF Ca sens inh 1, cardiac RTF act -9, Keap1-Nrf2 PPI 0 and LANA DNA inh 0.
Nc1ccc(S(=O)(=O)c2cc(O)c3ccccc3c2O)cc1 was read as RTF Ca sens inh 7, cardiac RTF act -5, Keap1-Nrf2 PPI 2 and LANA DNA inh 2.
CC(OC(=O)C1COc2ccccc2O1)C(=O)N(C)c1ccccc1 (stereo not given) was read as LANA-H2A inh -3, RTF Ca sens inh 1, cardiac RTF act -1, Keap1-Nrf2 PPI -4 and LANA DNA inh -1.
Screening Cc1c(Cl)cccc1N(CC(=O)O)S(C)(=O)=O returned LANA-H2A inh 11*, RTF Ca sens inh -4, cardiac RTF act 1, Keap1-Nrf2 PPI 1 and LANA DNA inh 0.
Screening CC(=O)c1ccc(COC(=O)c2cc3ccccc3oc2=O)cc1 returned LANA-H2A inh 11*, RTF Ca sens inh -1, cardiac RTF act -2, Keap1-Nrf2 PPI 4 and LANA DNA inh 1.
`CCOc1ccc(C(=O)Nc2ccc(N3CCN(C(C)=O)CC3)cc2)cc1[N+](=O)[O-]` gave LANA-H2A inh 18*, RTF Ca sens inh -45, cardiac RTF act -1, Keap1-Nrf2 PPI -4 and LANA DNA inh 1.
Cn1cnc([N+](=O)[O-])c1Sc1nc(N)nc2c1ncn2C1CC(O)C(CO)O1 (stereo not given) was read as RTF Ca sens inh 0, cardiac RTF act -5, Keap1-Nrf2 PPI -1 and LANA DNA inh 1.
CC(NC(=O)/C(C#N)=C/c1ccc([N+](=O)[O-])o1)c1ccccc1 (stereo not given) was read as LANA-H2A inh 10, RTF Ca sens inh 1, cardiac RTF act 8, Keap1-Nrf2 PPI -11 and LANA DNA inh -1.
For Nc1cc(N)nc(SCC(=O)Nc2ccccc2N2CCOCC2)n1 the results were LANA-H2A inh 14*, RTF Ca sens inh 1, cardiac RTF act 3, Keap1-Nrf2 PPI 0 and LANA DNA inh 1.
O=C(Nc1ccc([N+](=O)[O-])cc1)C1C(c2ccccc2)=C1c1ccccc1 was read as LANA-H2A inh 18*, RTF Ca sens inh -7, cardiac RTF act 1, Keap1-Nrf2 PPI -4 and LANA DNA inh -2.
Screening C=CCC[C@@H](Cc1ccc(F)cc1)C(=O)OCCNC(=O)[C@@H](CC=C)CC(=O)N[C@@H](CO)Cc1ccccc1 returned LANA-H2A inh 26*, RTF Ca sens inh -6, cardiac RTF act 1, Keap1-Nrf2 PPI -6 and LANA DNA inh -1.
For COCC(=O)N1C[C@H]2CON(C)[C@H]2C[C@H]1c1cccc(-c2ccc(C#N)cc2)c1 the results were RTF Ca sens inh -9, cardiac RTF act -3, Keap1-Nrf2 PPI -8 and LANA DNA inh 3.
Screening CS(=O)(=O)Nc1ccc([N+](=O)[O-])cc1Oc1ccccc1 returned LANA-H2A inh 32*, RTF Ca sens inh 1, cardiac RTF act 1, Keap1-Nrf2 PPI -7 and LANA DNA inh 2.
`Cc1cc(O)c(C(=O)/C=C/c2cccc([N+](=O)[O-])c2)c(=O)o1` gave LANA-H2A inh 16*, RTF Ca sens inh -2, cardiac RTF act 1, Keap1-Nrf2 PPI -5 and LANA DNA inh 0.
For O=C1/C(=C/c2ccco2)SC(=S)N1c1cccnc1 the results were RTF Ca sens inh 9, cardiac RTF act -11, Keap1-Nrf2 PPI 3 and LANA DNA inh 72*.
For CCOc1cc(C(=S)N2CCCC2)ccc1OCc1ccccc1 the results were LANA-H2A inh 9.2*, RTF Ca sens inh -8, cardiac RTF act 0, Keap1-Nrf2 PPI 3 and LANA DNA inh -1.
`CCOC(=O)N1CCN(C(=O)C(NC(=O)c2ccc(C(C)(C)C)cc2)C(C)C)CC1` (stereo not given) gave LANA-H2A inh 1, RTF Ca sens inh -7, cardiac RTF act 2, Keap1-Nrf2 PPI -2 and LANA DNA inh 0.
Screening O=C(Nc1ccccc1C(=O)O)C1=NN=CC1 returned LANA-H2A inh -4, RTF Ca sens inh -11, cardiac RTF act 4, Keap1-Nrf2 PPI -5 and LANA DNA inh 2.
`O=S(=O)([N-]c1nc2ccccc2nc1-n1cc[n+](Cc2ccccc2)c1)c1ccc(Br)cc1` gave LANA-H2A inh 7.
`COc1cccc(-n2cc(C(=O)NCCCOC(C)C)c3ccccc3c2=O)c1` gave LANA-H2A inh -1, RTF Ca sens inh 4, cardiac RTF act -2, Keap1-Nrf2 PPI -6 and LANA DNA inh 120*.

Source: PubChem BioAssay
